Records with an inconclusive call do not appear. The source made the active and inactive calls. Calls come from the whole dose curve; as a rule, active = well fitted curve in the direction sought with a large enough effect; inconclusive = small, poorly fitted or top-dose-only effect, or another doubt; inactive = no such curve, though single readings can be large; an effect the other way counts as inactive or inconclusive.
What was measured:
[1] = target: ATP-dependent 6-phosphofructokinase (Trypanosoma brucei brucei) (UniProt O15648); assay: qHTS Assay to Find Inhibitors of T. brucei phosphofructokinase: hit validation (AID 492961);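 note: luminescence reports ADP formed as PFK phosphorylates fructose-6-phosphate with ATP; % is set by controls: 0 for no effect and ±100 for the full control effect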
Chain of ATP-dependent 6-phosphofructokinase (Trypanosoma brucei brucei) (O15648 whole entry, looked up): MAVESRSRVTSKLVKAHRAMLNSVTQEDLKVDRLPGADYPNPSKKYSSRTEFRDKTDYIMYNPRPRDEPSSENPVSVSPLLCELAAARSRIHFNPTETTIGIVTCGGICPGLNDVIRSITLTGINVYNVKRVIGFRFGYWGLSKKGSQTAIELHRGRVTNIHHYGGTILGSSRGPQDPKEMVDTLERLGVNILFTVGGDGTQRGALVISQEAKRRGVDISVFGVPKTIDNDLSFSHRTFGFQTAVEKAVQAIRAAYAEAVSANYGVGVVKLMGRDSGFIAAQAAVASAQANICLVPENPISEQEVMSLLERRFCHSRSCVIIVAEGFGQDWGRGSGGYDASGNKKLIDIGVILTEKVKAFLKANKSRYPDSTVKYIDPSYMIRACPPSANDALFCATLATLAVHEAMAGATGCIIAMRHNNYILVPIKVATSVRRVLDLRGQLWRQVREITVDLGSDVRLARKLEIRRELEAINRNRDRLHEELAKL
In short: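 Compounds titrated; %activity normalized to 0x and 1x enzyme controls, curve-fitted. Readout: ADP-Glo luminescence after 45 min room-temperature reaction of 1.25 nM PFK, 0.1 mM ATP, 0.5 mM F6P, pH 8.0.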

[2] = qHTS profiling for inhibitors of Plasmodium falciparum proliferation (AID 504749); note: potency is the fitted concentration of half-maximal effect;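 for activity, negative = inhibition: 0% = DMSO vehicle and full inhibition = artemisinin control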; for all read-outs here: nearly all actives have a fitted effect of over 60% in size; conditions: P. falciparum in erythrocytes, SYBR Green DNA, 72 h; for activity, negative = inhibition: at 28.7 µM (top of the series)
In short: (§1)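 SYBR Green fluorescence (ex 485 nm, em 535 nm) reports parasite DNA after 72 h compound exposure of infected red cells at 0.3% parasitemia, 2.5% hematocrit; signal normalized to 0.29 uM artemisinin and vehicle wells.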

3D7 = assay: as above; conditions: P. falciparum in erythrocytes, SYBR Green DNA, 72 h; series mostly up to 28.7 µM
In short: as §1

ATS189 = assay: as above; conditions: P. falciparum in erythrocytes, SYBR Green DNA, 72 h; series mostly up to 28.7 µM
In short: as §1

ATS95 = assay: as above; conditions: P. falciparum in erythrocytes, SYBR Green DNA, 72 h; series mostly up to 28.7 µM
In short: as §1

C2A = assay: as above; conditions: P. falciparum in erythrocytes, SYBR Green DNA, 72 h; series mostly up to 28.7 µM
In short: as §1

CP185 = assay: as above; conditions: P. falciparum in erythrocytes, SYBR Green DNA, 72 h; series mostly up to 28.7 µM
In short: as §1

CP191 = assay: as above; conditions: P. falciparum in erythrocytes, SYBR Green DNA, 72 h; series mostly up to 28.7 µM
In short: as §1

CP217 = assay: as above; conditions: P. falciparum in erythrocytes, SYBR Green DNA, 72 h; series mostly up to 28.7 µM
In short: as §1

CP238 = assay: as above; conditions: P. falciparum in erythrocytes, SYBR Green DNA, 72 h; series mostly up to 28.7 µM
In short: as §1

CP250 = assay: as above; conditions: P. falciparum in erythrocytes, SYBR Green DNA, 72 h; series mostly up to 28.7 µM
In short: as §1

CP252 = assay: as above; conditions: P. falciparum in erythrocytes, SYBR Green DNA, 72 h; series mostly up to 28.7 µM
In short: as §1

CP256 = assay: as above; conditions: P. falciparum in erythrocytes, SYBR Green DNA, 72 h; series mostly up to 28.7 µM
In short: as §1

CP262 = assay: as above; conditions: P. falciparum in erythrocytes, SYBR Green DNA, 72 h; series mostly up to 28.7 µM
In short: as §1

CP265 = assay: as above; conditions: P. falciparum in erythrocytes, SYBR Green DNA, 72 h; series mostly up to 28.7 µM
In short: as §1

CP286 = assay: as above; conditions: P. falciparum in erythrocytes, SYBR Green DNA, 72 h; series mostly up to 28.7 µM
In short: as §1

DFO2036 = assay: as above; conditions: P. falciparum in erythrocytes, SYBR Green DNA, 72 h; series mostly up to 28.7 µM
In short: as §1

Dd2 = assay: as above; conditions: P. falciparum in erythrocytes, SYBR Green DNA, 72 h; series mostly up to 28.7 µM
In short: as §1

HB3 = assay: as above; conditions: P. falciparum in erythrocytes, SYBR Green DNA, 72 h; series mostly up to 28.7 µM
In short: as §1

P94_40 = assay: as above; conditions: P. falciparum in erythrocytes, SYBR Green DNA, 72 h; series mostly up to 28.7 µM
In short: as §1

CC1(C)C2CC[C@]1(C)[C@@H](O)C2
inactive: Potency [1] | activity, negative = inhibition ([2]; parasite line A) 6.51% | activity, negative = inhibition ([2]; parasite line B) 12% | Potency (3D7) | Potency (ATS189) | Potency (ATS95) | Potency (C2A) | Potency (CP185) | Potency (CP191) | Potency (CP217) | Potency (CP238) | Potency (CP250) | Potency (CP252) | Potency (CP256) | Potency (CP262) | Potency (CP265) | Potency (CP286) | Potency (DFO2036) | Potency (Dd2) | Potency (HB3) | Potency (P94_40)

O=C(O)Cc1sc(-c2ccc(Cl)cc2)nc1-c1ccccc1
inactive: Potency [1] | activity, negative = inhibition ([2]; parasite line A) 4.11% | activity, negative = inhibition ([2]; parasite line B) -3.92% | Potency (3D7) | Potency (ATS189) | Potency (ATS95) | Potency (C2A) | Potency (CP185) | Potency (CP191) | Potency (CP217) | Potency (CP238) | Potency (CP250) | Potency (CP252) | Potency (CP256) | Potency (CP262) | Potency (CP265) | Potency (CP286) | Potency (DFO2036) | Potency (Dd2) | Potency (HB3) | Potency (P94_40)

C=C[C@@]1(C)C[C@H](OC(=O)CSC(C)(C)CNC(=O)[C@@H](N)C(C)C)[C@@]2(C)C(C)CC[C@@]3(CCC(=O)[C@@H]32)[C@H](C)[C@H]1O (stereo not given in full)
inactive: Potency [1]
active: Potency ([2]; parasite line A) 3160 nM | Potency ([2]; parasite line B) 1410 nM | Potency (3D7) 8910 nM | Potency (ATS189) 11200 nM | Potency (ATS95) 5010 nM | Potency (C2A) 5010 nM | Potency (CP185) 1410 nM | Potency (CP191) 3980 nM | Potency (CP217) 5620 nM | Potency (CP238) 5010 nM | Potency (CP252) 1260 nM | Potency (CP256) 316 nM | Potency (CP262) 239 nM | Potency (CP286) 447 nM | Potency (DFO2036) 631 nM | Potency (Dd2) 282 nM | Potency (P94_40) 1580 nM

CO[C@H]1C[C@@H]2CC[C@@H](C)[C@@](O)(O2)C(=O)C(=O)N2CCCC[C@H]2C(=O)O[C@H]([C@H](C)C[C@@H]2CC[C@@H](O)[C@H](OC)C2)CC(=O)[C@H](C)/C=C(\C)[C@@H](O)[C@@H](OC)C(=O)[C@H](C)C[C@H](C)/C=C/C=C/C=C/1C
active: Potency ([2]; parasite line A) 3550 nM | Potency ([2]; parasite line B) 1780 nM | Potency (3D7) 2820 nM | Potency (ATS189) 3550 nM | Potency (ATS95) 3980 nM | Potency (C2A) 3550 nM | Potency (CP185) 5620 nM | Potency (CP191) 2240 nM | Potency (CP217) 3160 nM | Potency (CP238) 3980 nM | Potency (CP250) 3550 nM | Potency (CP252) 2820 nM | Potency (CP256) 4470 nM | Potency (CP262) 4780 nM | Potency (CP265) 3160 nM | Potency (CP286) 5010 nM | Potency (DFO2036) 1780 nM | Potency (Dd2) 2820 nM | Potency (HB3) 8910 nM | Potency (P94_40) 2240 nM
inactive: Potency [1]

NC(CSSCC(N)C(=O)O)C(=O)O (stereo not given)
inactive: Potency [1] | activity, negative = inhibition ([2]; parasite line A) 5.04% | activity, negative = inhibition ([2]; parasite line B) 19% | Potency (3D7) | Potency (ATS189) | Potency (ATS95) | Potency (C2A) | Potency (CP185) | Potency (CP191) | Potency (CP217) | Potency (CP238) | Potency (CP250) | Potency (CP252) | Potency (CP256) | Potency (CP262) | Potency (CP265) | Potency (CP286) | Potency (DFO2036) | Potency (Dd2) | Potency (HB3) | Potency (P94_40)

NCCCCC(N)C(=O)O (stereo not given)
inactive: Potency [1] | activity, negative = inhibition ([2]; parasite line A) -7.93% | activity, negative = inhibition ([2]; parasite line B) 13.6% | Potency (3D7) | Potency (ATS189) | Potency (ATS95) | Potency (C2A) | Potency (CP185) | Potency (CP191) | Potency (CP217) | Potency (CP238) | Potency (CP250) | Potency (CP252) | Potency (CP256) | Potency (CP262) | Potency (CP265) | Potency (CP286) | Potency (DFO2036) | Potency (Dd2) | Potency (HB3) | Potency (P94_40)

Nc1nc(F)nc2c1ncn2[C@@H]1O[C@H](CO)[C@@H](O)[C@H]1O
inactive: Potency [1] | activity, negative = inhibition ([2]; parasite line A) 9.43% | activity, negative = inhibition ([2]; parasite line B) 14.2% | Potency (3D7) | Potency (ATS189) | Potency (ATS95) | Potency (C2A) | Potency (CP185) | Potency (CP191) | Potency (CP217) | Potency (CP238) | Potency (CP250) | Potency (CP252) | Potency (CP256) | Potency (CP262) | Potency (CP265) | Potency (CP286) | Potency (DFO2036) | Potency (Dd2) | Potency (HB3) | Potency (P94_40)

CC[C@@]1(O)CC2CN(CCc3c([nH]c4ccccc34)[C@](C(=O)OC)(c3cc4c(cc3OC)N(C)C3[C@@](O)(C(=O)OC)C(OC(C)=O)[C@]5(CC)C=CCN6CC[C@@]43C65)C2)C1 (stereo not given in full)
active: Potency ([2]; parasite line A) 2510 nM | Potency ([2]; parasite line B) 1120 nM | Potency (3D7) 2000 nM | Potency (ATS189) 3980 nM | Potency (ATS95) 3550 nM | Potency (C2A) 2820 nM | Potency (CP185) 2240 nM | Potency (CP191) 2820 nM | Potency (CP217) 3550 nM | Potency (CP238) 3160 nM | Potency (CP250) 3550 nM | Potency (CP252) 3550 nM | Potency (CP256) 3160 nM | Potency (CP262) 1690 nM | Potency (CP265) 2240 nM | Potency (CP286) 794 nM | Potency (DFO2036) 891 nM | Potency (Dd2) 355 nM | Potency (P94_40) 3550 nM
inactive: Potency [1]

OCC1OC(O)C(O)C(O)C1O (stereo not given)
inactive: Potency [1] | activity, negative = inhibition ([2]; parasite line A) -3.4% | activity, negative = inhibition ([2]; parasite line B) 8.64% | Potency (3D7) | Potency (ATS189) | Potency (ATS95) | Potency (C2A) | Potency (CP185) | Potency (CP191) | Potency (CP217) | Potency (CP238) | Potency (CP250) | Potency (CP252) | Potency (CP256) | Potency (CP262) | Potency (CP265) | Potency (CP286) | Potency (DFO2036) | Potency (Dd2) | Potency (HB3) | Potency (P94_40)

CC(C)C(=O)OCC(=O)[C@@]12OC(C3CCCCC3)O[C@@H]1CC1C3CCC4=CC(=O)C=C[C@]4(C)C3[C@@H](O)C[C@@]12C (stereo not given in full)
inactive: Potency [1]
active: Potency ([2]; parasite line A) 794 nM | Potency ([2]; parasite line B) 562 nM | Potency (3D7) 1000 nM | Potency (ATS189) 891 nM | Potency (ATS95) 708 nM | Potency (C2A) 1260 nM | Potency (CP185) 794 nM | Potency (CP191) 708 nM | Potency (CP217) 794 nM | Potency (CP238) 1000 nM | Potency (CP250) 1120 nM | Potency (CP252) 1000 nM | Potency (CP256) 1120 nM | Potency (CP265) 1000 nM | Potency (CP286) 794 nM | Potency (DFO2036) 501 nM | Potency (Dd2) 1410 nM | Potency (HB3) 1120 nM | Potency (P94_40) 891 nM
